# Data as given in PubChem BioAssay AID743318 (Broad Institute, 2014).
# Measured potencies and affinities stand elsewhere. Unmarked numbers belong to inactive results. Calls of active or inactive are those of the source.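 Rule for the calls: active = cytotoxic signal drop whose half-maximal concentration is at most twice the top valid dose; inconclusive = flat drop between 30% and 70%, or poor fit; inactive = the rest.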
# Experiment: loss of A549 viability via ATP – cell-based, plate reader, dry powder, set 7, cytotoxicity control, dose response (AID 743318)
# Conditions: CellTiter-Glo ATP luminescence, 72 h; series mostly up to 26 µM; activity change, negative = cytotoxic: at the top concentration
SMILES,"activity change, negative = cytotoxic [%]",outcome
Fc1cccc(OCCn2c(=S)[nH]c3ccccc32)c1,-12.1,
CC(C)c1ccccc1NCCn1c(=S)[nH]c2ccccc21,24.5,
Fc1cccc2c1[nH]c(=S)n2CCOc1ccccc1,,inactive
CC(C)(C)c1ccc(OCCn2cnc3ccccc32)cc1,21.2,
